In PubChem BioAssay (Tox21) one finds Potency data, which are given here for 40 molecules.

Inconclusive results are not listed. Where a call stands in place of a potency, no number is given. A structure can be active in one record and inactive in another. The source made the active and inactive calls. The call rests on the fitted dose curve.
Potency means the concentration at half of the fitted maximal effect.

This experiment is described as follows: qHTS assay to identify small molecule antagonists of the sonic hedgehog signaling (Shh) pathway (AID 1259369). Further: nearly all actives have a fitted effect of over 45% in size. As to conditions: NIH/3T3 Gli1-Luc reporter, Shh antagonist, luminescence 24 h; series mostly up to 92.4 µM. The text has this:
U.S. Tox21 Program National Center for Advancing Translational Sciences [NCATS] NIH Chemical Genomics Center [NCGC] U.S. Environmental Protection Agency [EPA] National Institutes of Environmental Health Sciences [NIEHS] National Toxicology Program [NTP] U.S. Food and Drug Administration [FDA] Tox21 Assay Overview: The sonic hedgehog (Shh) pathway is essential for normal embryonic development. Dysregulation of the Shh pathway can cause severe developmental defects in organs. Therefore chemicals that interfere with the pathway are potential developmental toxicants. A cell line designated 3T3Gli1-Luc (DMB/OARSA/CFSAN/FDA, Laurel, MD), a NIH/3T3 derived clone containing stably integrated Gli1-Luc reporter is used to detect chemical interference of the Shh pathway, by changes in the expression of the firefly Luc gene under the control of the Gli1 transcriptional response element. This cell line was used to screen Tox21 libraries for identifying and prioritizing the potential developmental toxicants that interfere Shh pathway. Conditioned medium-stimulated mode was used to screen for chemicals inhibiting Shh signaling.
Tox21 Assay Protocol Summary: 3T3 Gli1-Luc cells were dispensed at 2,000 per well in 5uL of culture medium into white solid bottom 1536-well plates (Greiner Bio-One, Monroe, NC) using a Multidrop Combi (Thermo Scientific, Waltham, MA) dispenser. The assay plates were incubated at 37 C and 5% CO2 for 4hr, and then 23nL of compounds dissolved in DMSO and positive control were transferred using a Pintool station (Wako, San Diego, CA). The compound transfer was followed by the addition of 1ul conditioned medium or assay buffer using two separate tips of Flying Reagent Dispenser (FRD, Aurora Discovery, San Diego, CA). The assay plates were incubated at 37C and 5% CO2 for 24hr. For luciferase read, 4uL of Amplite Luciferase reporter gene assay reagent (AAT Bioquest, Inc. Sunnyvale, CA) was added to each well of the assay plates using FRD and incubated at room temperature for 30min. The luminescence signal was measured using a ViewLux plate reader (Perkin Elmer, Shelton, CT).
As to `Cl[C@H]1OCCO[C@@H]1Cl`, the Potency result was “inactive”.

Take `Clc1cnc(Oc2ccc(Oc3ncc(Cl)cc3Cl)cc2)c(Cl)c1`: the Potency entry is “inactive”.

For `C=CCN=C=S`, the Potency result is “inactive”.

Turning to `Nc1nc(N)nc(NC2CC2)n1`, the Potency result is “inactive”.

Consider `Cc1ccccc1N`, for which the Potency result is “inactive”.

For the molecule `O=C(O)Cc1ccccc1`, the Potency result is “inactive”.

With `CCCOC(=O)c1ccccc1C(=O)OCCC`, the Potency entry is “inactive”.

With `NNc1ccccc1`, the Potency entry was “inactive”.

Take `Sc1ccccc1`: the Potency entry is “inactive”.

Take `N#Cc1cccc(C#N)c1`: the Potency entry is “inactive”.

Regarding `c1ccc2c(c1)CCCC2`, the Potency entry is “inactive”.

As to `COP(=S)(OC)Oc1ccc(SC)c(C)c1`, the Potency entry was “inactive”.

On to `CCSC(=O)N1CCCCCC1`, for which the Potency entry is “inactive”.

`COP(=S)(OC)SCN1C(=O)c2ccccc2C1=O`: the Potency was 54.5 µM (active).

Regarding `O=P1(NCCCl)OCCCN1CCCl` (stereo not given), the Potency result is “inactive”.

For the molecule `CC12CC1(C)C(=O)N(c1cc(Cl)cc(Cl)c1)C2=O` (stereo not given), the Potency entry is “inactive”.

On to `CCOP(=S)(OCC)Oc1ccc([N+](=O)[O-])cc1`, for which the Potency entry was “inactive”.

Consider `Oc1ccc(Cl)cc1`, for which the Potency result is “inactive”.

For `CC(C)CCCCCCOC(=O)c1ccccc1C(=O)OCCCCCCC(C)C`, the Potency result is “inactive”.

Regarding `O=[N+]([O-])c1ccc(Cl)c(Cl)c1`, the Potency result is “inactive”.

On to `C=CC#N`, for which the Potency entry was “inactive”.

Consider `O=S(=O)(O)OOS(=O)(=O)O`, for which the Potency result was “inactive”.

For the molecule `[N-]=[N+]=CC(=O)OC[C@H](N)C(=O)O`, the Potency result was “inactive”.

Regarding `OCc1ccco1`, the Potency result was “inactive”.

On to `CCCCCCCCCCCCCCCCCC(=O)O`, for which the Potency is 17.1 µM (active) and inactive.

Take `CNC(=O)O/N=C/C(C)(C)S(C)=O` (stereo not given): the Potency was 39.1 µM (active) and inactive.

With `CC(=O)C1CCOC1=O` (stereo not given), the Potency result was “inactive”.

In the case of `CN(C)CCC#N`, the Potency entry is “inactive”.

On to `C[C@H]1C(=O)O[C@@H]2CCN3CC=C(COC(=O)[C@](C)(O)[C@]1(C)O)[C@H]23`, for which the Potency entry is “inactive”.

Regarding `Cl/C=C/Cl`, the Potency result is “inactive”.

For `O=C(O)COc1ccccc1`, the Potency result was “inactive”.

In the case of `C=CC(=O)OCC(CC)CCCC` (stereo not given), the Potency entry is “inactive”.

On to `O=[N+]([O-])c1cc([As](=O)(O)O)ccc1O`, for which the Potency result is “inactive”.

As for `COC(C)(C)CCCC(C)C/C=C/C(C)=C/C(=O)OC(C)C` (stereo not given), the Potency entry was “inactive”.

In the case of `Oc1c(Br)cc(Br)cc1Br`, the Potency entry is “inactive”.

Take `C=CC(=O)OCCCCCC(C)C`: the Potency result was “inactive”.

Take `N#CN=C(N)N`: the Potency result is “inactive”.

With `O=C(O)c1cc(Oc2ccc(C(F)(F)F)cc2Cl)ccc1[N+](=O)[O-]`, the Potency entry was “inactive”.

Take `CNC(=O)O/N=C/C(C)(C)SC`: the Potency entry is “inactive”.

Take `Cc1cccc(C)c1N`: the Potency entry is “inactive”.
